The full ranking holds about 68,000 sequences; the median of “fluorescence intensity (a.u.)” is about 9,100, and the highest 2% start at about 16,000. For the sample, the highest values were picked, then their nearest neighbours and some sequences at random.

OsWRKY34, sequence (Q0JBA9 entry or part of it): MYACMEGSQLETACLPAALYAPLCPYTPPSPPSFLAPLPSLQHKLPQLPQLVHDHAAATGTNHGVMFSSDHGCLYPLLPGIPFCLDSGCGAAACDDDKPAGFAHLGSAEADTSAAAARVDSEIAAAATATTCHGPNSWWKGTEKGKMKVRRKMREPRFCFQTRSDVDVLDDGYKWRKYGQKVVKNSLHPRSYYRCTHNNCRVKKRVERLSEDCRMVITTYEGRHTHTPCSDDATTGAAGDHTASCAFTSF

This experiment deals with OsWRKY34 (Oryza sativa, UniProt Q0JBA9 1-250). The experiment is described as follows: protein-binding microarray (RPBM); PBS, 2% BSA, 51.3 ng/ul salmon testes DNA, 50 uM zinc acetate, 200 nM TF, 25 C, 1 h; high values mean tight binding. The conditions noted are these: protein: recombinant; tags: N-terminal polyhistidine and DsRed monomer fusion (pET32a); label: CyDye5-dUTP incorporated in the synthesized complementary strand; 3' TTTTT single-stranded linker to array surface; dsDNA, one strand shown. Put shortly:
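For the binding signal, per-feature fluorescence intensity was read in arbitrary units on an Axon 4000B scanner. Before scanning, a 2% BSA-blocked custom Agilent array made double-stranded with Cy5-dUTP was washed after 1 h at 25 °C with 200 nM protein and 50 µM zinc acetate. The proteins were Ni–NTA-purified transcription factors with N-terminal polyhistidine and DsRed fusions, expressed in E. coli BL21-CodonPlus.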
As for “TTTTCTTTTTCAATGTATGATTCTGTTGACTTTTCAGATACGGAGTCACCTAGTGCAG”, the binding signal was 11600 fluorescence intensity (a.u.).
Regarding “ATCTTATTAATTAATTCTTTGTGTTTCATATTATTCTAATCGGAGTCACCTAGTGCAG”, the binding signal is 10300 fluorescence intensity (a.u.).
The same measure for “CCTCGCCGTCGCCGGTCCTCGTCTCCTCCTCTATCTATATCGGAGTCACCTAGTGCAG”: 8600 fluorescence intensity (a.u.); for “TACTCCCTCCGTTTCAAATGACACCATTGACTTTTTAGCACGGAGTCACCTAGTGCAG”: 9430 fluorescence intensity (a.u.); for “TGCACCTGTTTGGCTTAGTACCAGTGCGCTACTGGTTTCACGGAGTCACCTAGTGCAG”: 9680 fluorescence intensity (a.u.).
Under “GGTCTCAGGTTGTCACTTTTCTATCCAGATTTATCGTAGTCGGAGTCACCTAGTGCAG” stands 8110 fluorescence intensity (a.u.).
The same measure for “AGTGGGTGGTGGTGGTGGTGGTGGTGCGAGGCCGTCGCTGCGGAGTCACCTAGTGCAG”: 20500 fluorescence intensity (a.u.); for “TGTGGGACGATGGGGAGGTGTGGGGACGCACGCGGGGCGACGGAGTCACCTAGTGCAG”: 10200 fluorescence intensity (a.u.).
As for “CGTTGACTTTTTCTTACATGTTTGACCATTCGTCTTATTTCGGAGTCACCTAGTGCAG”, the binding signal is 35300 fluorescence intensity (a.u.).
Under “GCTTCGTTGGCTCCGTGAAACTGTCTCTCTCTCCCAACTCCGGAGTCACCTAGTGCAG” stands 8030 fluorescence intensity (a.u.).
The same measure for “GTGTGTAGTGGTGTTTGTGCGCGGCCTCTAATATCATGTACGGAGTCACCTAGTGCAG”: 11600 fluorescence intensity (a.u.); for “GAGGTGGGTGTGGAACTGTGGATGCGGGTCGGGGAGATCGCGGAGTCACCTAGTGCAG”: 16900 fluorescence intensity (a.u.); for “TGGATACTTGGCGTTGGTGGGCTGGTTCTTATTGGATACGCGGAGTCACCTAGTGCAG”: 8120 fluorescence intensity (a.u.).
The same measure for “CTTATGTCTCACTAAATATTTACTTTTGCCATCGGCAAATCGGAGTCACCTAGTGCAG”: 8080 fluorescence intensity (a.u.); for “TACTCTCTCTGTCCCCTTTTGTTTTTTTTCCTGTATACTGCGGAGTCACCTAGTGCAG”: 8690 fluorescence intensity (a.u.).
With “ATTTTGCATGGGGCATGTGTGAAGTGTCCTACTAAATTTTCGGAGTCACCTAGTGCAG”, the binding signal is 9350 fluorescence intensity (a.u.).
As to “GAGCGGGGAGGCGGCGGATCTAGGGTTTGGTTGGGTTTTTCGGAGTCACCTAGTGCAG”, the binding signal was 15300 fluorescence intensity (a.u.).
The same measure for “CGCCGTTGACTTTTCATATAATATTTAACAATTCGCTTTACGGAGTCACCTAGTGCAG”: 36800 fluorescence intensity (a.u.).
The same measure for “GCTCGGTGTGGCGATCTCACAGCCGCATATCGCATTTCACCGGAGTCACCTAGTGCAG”: 8680 fluorescence intensity (a.u.); for “TGTCTCTCTTTGACATCTTGTTTCCCATAACCTAAAGATACGGAGTCACCTAGTGCAG”: 8260 fluorescence intensity (a.u.).
The same measure for “TCCAACTCACTTATCTCGTTTTCCGCGCACACGTTTTTTACGGAGTCACCTAGTGCAG”: 16500 fluorescence intensity (a.u.); for “CTAGCTTCGCCATCCACATTCTTCTTGCTTCTTGCTCCTCCGGAGTCACCTAGTGCAG”: 12700 fluorescence intensity (a.u.).
Take “ACCACTTGGCTTTCTTTCTTTTATCCGGTTAGTTCCGGCGCGGAGTCACCTAGTGCAG”: the binding signal was 8090 fluorescence intensity (a.u.).
Under “ATATAGGGGTTGGTCTTCCACGTCAAATTTGGGGTAGATACGGAGTCACCTAGTGCAG” stands 10200 fluorescence intensity (a.u.); under “CGGTTGACTTTTTTTTTCTAATAAGCCAAAACGGCTTATTCGGAGTCACCTAGTGCAG”, 18800 fluorescence intensity (a.u.); under “GATTAGAATCCGGGTGGGCTGTTTCCACCACAAGAAACTACGGAGTCACCTAGTGCAG”, 8990 fluorescence intensity (a.u.).
Consider “TTCCTGTTCCTGCAAGAAAACGCTCATCCTCTTGCTTTTTCGGAGTCACCTAGTGCAG”, for which the binding signal is 9650 fluorescence intensity (a.u.).
In the case of “AGACAAACTCTGGTTTCCGTGTCCAACGTTTGACCGTTCGCGGAGTCACCTAGTGCAG”, the binding signal is 11300 fluorescence intensity (a.u.).
With “AGAGGAGGAGAGTGGTGGTGGTGCGAGAGGGAGGGAGATGCGGAGTCACCTAGTGCAG”, the binding signal was 9230 fluorescence intensity (a.u.).
The same measure for “CGGCTTCTCGCTTTCTTGTTTCTCGTGGAGTTGCTTTTTTCGGAGTCACCTAGTGCAG”: 17500 fluorescence intensity (a.u.); for “CTCTCTTGCCTCTCCTGTCTCTTTCTCGGATTTTTCTCATCGGAGTCACCTAGTGCAG”: 9020 fluorescence intensity (a.u.).
Under “CTACTATTGCGTTGTTTTATTTTGGCCAGTTTATTTCAAACGGAGTCACCTAGTGCAG” stands 13400 fluorescence intensity (a.u.).
The same measure for “GCTACCATCGTCACCGCCTCAACCAAGCTACCCGTGTCTCCGGAGTCACCTAGTGCAG”: 10400 fluorescence intensity (a.u.); for “ACGTGTCCTTCTCTCTTTTTTTCTTTTTCGTTTTCTTCTCCGGAGTCACCTAGTGCAG”: 8280 fluorescence intensity (a.u.); for “AATCTCCGTGGCGAGGGTGGGGTCGGAGGTGGTCATGTCGCGGAGTCACCTAGTGCAG”: 9290 fluorescence intensity (a.u.).
As for “CGCTTCCTCGCCGCGCGCGCGCCCGCCATCTCCTCGCCTCCGGAGTCACCTAGTGCAG”, the binding signal is 9350 fluorescence intensity (a.u.).
The same measure for “TGATTTTTTTTTTGTTTCACAGTGCACAGACCAATGTTTCCGGAGTCACCTAGTGCAG”: 8320 fluorescence intensity (a.u.); for “CTTCGATTGGTTTGTTGGTTTGACTGGAATTCGGATGGATCGGAGTCACCTAGTGCAG”: 10100 fluorescence intensity (a.u.).
Under “GGGGTATGAAATGTTTTTTTTTTCCTTTACGTTTCTTTTTCGGAGTCACCTAGTGCAG” stands 15400 fluorescence intensity (a.u.); under “TCATTTTGTATTTTGTTGTCTCTGTCTTGCTGTTCCCTCGCGGAGTCACCTAGTGCAG”, 8810 fluorescence intensity (a.u.).
The same measure for “ATATCTACTCCCGGTTTCTGCTGGATTCCTTCCTTTTTCTCGGAGTCACCTAGTGCAG”: 17500 fluorescence intensity (a.u.).
Regarding “CTTTCCTTGCGCTGTTCTTCGCTTCATCCATCCATCAGCTCGGAGTCACCTAGTGCAG”, the binding signal is 10800 fluorescence intensity (a.u.).

The values above are taken from article PMC7819943, “Rice protein-binding microarrays: a tool to detect cis-acting elements near promoter regions in rice”.
